Source: PubChem
Hits are enriched below; roughly 3.5% of the tested compounds scored in any of these assays.
TexasRed fluor: Texas Red fluorescence interference in TRb-SRC2 counter-screen; Potency, µM (doses to about 106 µM), inactives show top-dose fluorescence change, negative = quenching; TRb/SRC2 Texas Red total fluorescence interference; AID 1479; 280,000 tested, 0.29% active; active means well fitted curve in either direction with a large enough effect; inconclusive means small, poorly fitted or top-dose-only effect
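Human TRb ligand-binding domain at 0.6 uM with 20 nM Texas Red SRC2 peptide in Tris buffer containing 1 uM T3 and 5% DMSO, incubated with compound 5 h at ambient temperature. Total fluorescence (555/632 nm) calculated as parallel + 2 × perpendicular.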
Tau fluor cs: counter-screen for tau fibril formation inhibitors; tau K18 P301L Alexa594 fluorescence, heparin fibrillization; 280,000 tested, 0.93% active; Potency, µM (top dose mostly 57.7 µM), inactives show at the top dose activity change, negative = decrease; AID 1463; further: nearly all actives have a fitted effect of over 55% in size
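Human K18 P301L tau (15 uM unlabeled plus 0.24 uM Alexa 594-labeled, final) in 100 mM sodium acetate pH 7 was mixed with compound and 20 uM heparin and incubated 6 hr at 37 C.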
Tau ThT inhib: tau fibrillization inhibition (ThT binding). 270,000 tested, 2.1% active. Potency, µM (series often up to 57.4 µM), without a hit: at the top dose activity, negative = inhibition, actives largely listed as inhibitors. P10636. AID 1460. recombinant tau K18 P301L (four-repeat tau fragment), heparin-induced fibrillization, ThT fluorescence; further: nearly all actives have a fitted effect of over 55% in size
Target sequence (P10636 561-689 P618L limits assumed): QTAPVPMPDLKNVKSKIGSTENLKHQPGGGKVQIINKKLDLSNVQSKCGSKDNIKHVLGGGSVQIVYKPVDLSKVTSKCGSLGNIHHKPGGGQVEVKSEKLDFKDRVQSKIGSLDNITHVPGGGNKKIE
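K18 P301L tau (15 uM + 0.24 uM Alexa 594-tagged), heparin 20 uM, NaOAc pH 7, 6 h 37 C; ThT 30 uM, 1 h RT, ex 450/em 510 nm.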
Tau fibril FP: blocks human tau fibril formation measured by polarization; P10636; K18 P301L tau heparin fibrillization, Alexa594 FP, 6 h; Potency, µM (series often up to 57.7 µM), for inactives: top-dose activity, negative = inhibition, actives largely listed as inhibitors; 280,000 tested, 0.39% active; further: nearly all actives have a fitted effect of over 55% in size
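Steps: dispense K18 P301L tau (15 uM plus 0.24 uM Alexa 594 tracer, final) in pH 7 sodium acetate; add compound; add heparin (20 uM final); incubate 6 hr, 37 C; add ThT (30 uM final); after 1 hr ambient, read FP.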
TRb-SRC2 inh: disrupts binding of human TR beta to SRC2; P10828; TRbeta-SRC2 peptide binding, fluorescence polarization; receptor liganded with 1 µM T3; Potency, µM (top dose mostly 106 µM), without a hit: at the highest dose activity change, negative = inhibition, usual class: inhibitors; 280,000 tested, 0.065% active;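 further: plate controls were bound peptide for no effect and peptide without receptor for full effect; nearly all actives have a fitted effect of over 50% in size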
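Compounds were added to 0.6 uM TRb ligand-binding domain and 20 nM Texas Red-labeled SRC2 peptide in Tris buffer containing 1 uM T3, incubated 5 hr at ambient temperature, then read by fluorescence polarization.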
JMJD2E inh: blocks human JMJD2E demethylase activity | B2RXH2 | JMJD2E catalytic domain, FDH-coupled NADH fluorescence (FDH is formaldehyde dehydrogenase) | Potency, µM (top dose mostly 57.1 µM), for the others: at the highest dose activity change, negative = inhibition, hits mostly inhibitors | AID 2147 | 230,000 tested, 1.6% active; active means well fitted inhibition curve with a large enough effect, not every such curve was filed as active; inconclusive means small, poorly fitted or top-dose-only effect, or another doubt; inactive means no such curve, though single readings can be large or run the other way;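 further: 0% = wells with enzyme and -100% = buffer wells without enzyme; nearly all actives have a fitted effect of over 50% in size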
Target sequence (B2RXH2 1-337 limits assumed): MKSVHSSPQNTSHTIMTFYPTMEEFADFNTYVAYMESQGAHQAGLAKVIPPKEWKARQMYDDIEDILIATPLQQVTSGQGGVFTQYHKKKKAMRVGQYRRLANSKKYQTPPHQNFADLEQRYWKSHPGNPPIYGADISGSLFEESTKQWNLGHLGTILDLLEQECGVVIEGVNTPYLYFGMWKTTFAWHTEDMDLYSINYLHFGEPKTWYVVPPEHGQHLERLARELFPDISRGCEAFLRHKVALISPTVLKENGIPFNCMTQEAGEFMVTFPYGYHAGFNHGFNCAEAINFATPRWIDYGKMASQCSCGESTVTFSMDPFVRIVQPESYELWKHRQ
Starred values were filed as active, the others as inactive; u = inconclusive; x = no result shown; [ ] = another dose, or the depositor's remark. Unless noted, the call rests on the fitted dose curve; in most records, active means well fitted curve in the direction sought with a large enough effect; inconclusive means small, poorly fitted or top-dose-only effect, or another doubt; inactive means no such curve, though single readings can be large; an effect the other way counts as inactive or inconclusive. Unless noted, on the % scale 0 is the no-effect control and ±100 the full control effect; potency means the concentration at half of the fitted maximal effect.

SMILES	TexasRed fluor	Tau fluor cs	Tau ThT inhib	Tau fibril FP	TRb-SRC2 inh	JMJD2E inh
O=c1c(OC2OC(CO)C(O)C(O)C2OC2OC(CO)C(O)C(O)C2OC2OC(CO)C(O)C(O)C2O)c(-c2ccc(O)c(O)c2)oc2cc(O)cc(O)c12 (configuration not stated)	-1.7%	-9.2%	u	-7.2%	-3.7%	14.1µM*
COC(=O)c1ccc(N/C=C\C(=O)c2ccc3c(c2)OCO3)cc1	-4.2%	-0.3%	0.2%	2.3%	-5.6%	-0.7%
CC1=C(C(=O)OC(C)C)C(c2ccc(N(C)C)cc2)C2=C(CC(C)(C)CC2=O)N1 (configuration not stated)	-4.3%	-13.0%	-9.2%	2.2%	-2.9%	14.1µM*
CCOC(=O)N1CCc2c(sc3c2C(=O)NC(c2ccccc2)N3)C1 (configuration not stated)	0.4%	-27.9%	28.2µM*	u	-9.3%	u
O=C(Nc1ccc(Br)cc1F)N1CCC(CN2CCc3ccccc3C2)CC1	7.4%	-5.9%	-2.1%	0.9%	0.5%	x
Cc1nc(COC(=O)c2ccc(CO)cc2)cs1	-0.6%	1.6%	1.5%	-4.4%	-5.7%	3.3%
COc1ccc(NCc2cc3cc(OC)ccc3[nH]c2=O)cc1	-4.8%	-24.9%	7.94µM*	-4.4%	5.3%	u
CC(C)/C(=N/Nc1ccccc1[N+](=O)[O-])c1ccccc1	-1.1%	-19.1%	u	2.2%	1.1%	2.5%
CCc1ccc(N2C(=O)C(Cl)=C(N3CCOCC3)C2=O)cc1	-2.2%	11.4%	12.8%	1.3%	0.0%	-1.4%
COc1ccc(N2CN=C3SCC(=O)N3C2)cc1	0.8%	-1.5%	-15.1%	-1.1%	12.9%	0.1%
COC(=O)c1ccc(C2=NOC(C)(c3sc(-c4ccc(Cl)cc4)nc3C)C2)cc1 (configuration not stated)	-1.3%	-7.4%	-10.0%	-8.9%	3.0%	u
O=C(Cn1cc(C(F)(F)F)ccc1=O)N/N=C/c1ccccc1O	-0.9%	-1.8%	-1.1%	2.6%	-5.0%	10µM*
O=C(NN1CCOCC1)c1cc(-c2ccc(Br)s2)nc2ccccc12	-1.6%	5.0%	5.4%	-1.7%	-2.6%	u
COC1=C(Nc2ccccc2)C(=O)c2ccccc2C1=O	-6.2%	u	7.08µM*	u	0.9%	3.9%
Cc1ccc(O)c(C2=NCCNC(C(F)(F)F)=C2)c1	1.9%	-11.9%	-20.7%	1.6%	-12.9%	0.6%
O=c1[nH][nH]c2c(N=Cc3ccccc3O)ccc(F)c12	-24.3%	3.55µM*[quencher]	3.55µM*	7.94µM*	-9.6%	-11.4%
CCOC(=O)c1c(C)[nH]c(N=Nc2ccc(C)cc2C)c1C	1.7%	u	6.31µM*	13.0%	-4.5%	0.6%
COc1ccccc1NC(=O)c1sc2nc3c(cc2c1N)CCCCCC3	-2.4%	u	u	-9.2%	13.0%	x
FC(F)(F)c1nc2cc3nc4ccccc4[nH]c3cc2n1	-4.6%	-29.8%	5.01µM*	u	u	-17.9%
O=S(=O)(NCc1ccc(Cl)cc1)c1ccc2[nH]c3c(c2c1)CCCC3	25.1µM*[quencher]	12.6µM*[quencher]	-9.8%	2.0%	-7.0%	x
CCOC(=O)c1ccc(NC(=O)c2cn(-c3ccccc3)nc2-c2ccc(C)cc2)cc1	4.2%	u	-13.2%	8.91µM*	-0.1%	x
COc1cc2[nH]c(=S)n(N(C(C)=O)C(C)=O)c(=O)c2cc1OC	-2.6%	-9.8%	-12.3%	2.3%	-8.4%	-16.4%
COc1cccc(C(=O)COc2cccc(NC(=O)c3cccc([N+](=O)[O-])c3)c2)c1	-7.3%	14.1µM*[quencher]	u	7.5%	2.0%	-3.7%
